In PubChem BioAssay (NCI):
Values joined by “and” are separate entries in the source; they are usually repeats but may differ in a detail not shown here. Equal values may be shown once. This is part of a sample that, as a whole, favours compounds with a hit. Of some 83,000 tested, about 20% had one in any assay.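 The test compound was applied at a single concentration to cells in 96-well plates for 48 hours, and percent growth was recorded.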 A number with no mark means an inactive call. Active and inactive are the calls of the source.

Test system: BT-549 breast
Test: NCI-60 one-dose screen, 48 h (100 = growth as untreated, 0 = no growth, -100 = all killed)
Details: 10 µM
Protocol: Growth inhibition of the BT-549 human tumor cell line is measured as a screen for anti-cancer activity. Cells are grown in 96 well plates and exposed to the test compound for 48 hours. Compounds are tested at a single concentration, which is 10^-5 M for most compounds. The reported endpoint is percent growth (GI% or GIPRCNT), where numbers from 0 - 100% represent growth inhibition, and numbers from -100% - 0 represent cell death. For example, a value of 40 represents 60% growth inhibition. A value of 0 means no net growth occurred over the course of the experiment. A value of -40 indicates 40% of cells at the beginning of the experiment died by the end of the experiment. A value of -100 means all cells are dead at the end of the experiment.
NCI-60 Human Tumor Cell Lines Screen was performed using the standard one-dose NCI protocol, which is described in more detail at https://dtp.cancer.gov/discovery_development/nci-60/default.htm.
Compounds with GIPRCNT values below 10 were considered active. Activity score was based on GIPRCNT using the following formula: […]
Score is 0 for GIPRCNT values of 100 or above, 50 for GIPRCNT values of 0, and 100 for GIPRCNT values of -100.

SMILES	growth
CCN(Cc1ccccc1)c1ccc(/C=C2\COc3ccccc3C2=O)cc1	95.6%
O=C(/C=C/c1cccc(Oc2ccc(Cl)cc2)c1)c1ccccc1	102%

Same assay, conditions: 10 µM unless noted

SMILES	growth
CC(=O)N1N=C(c2ccc(Nc3nc(Nc4ccc(F)cc4)nc(Nc4ccc(F)cc4)n3)cc2)CC1c1ccccc1 (stereo not given)	120%
Cc1cc2nc(C(Cl)Cl)nc(-c3ccc(Cl)cc3)n2n1	52.5%
C=C1CCC2C3(C)COC(c4ccc(NC(C)=O)cc4)OC3CCC2(C)C1C/C=C1/C(=O)OCC1O (stereo not given)	59.8%
COCCn1cc(-c2csc(-c3cn(C)c4ccc(F)cc34)n2)c2cccnc21	63.8%
CS(=O)(=O)Nc1cc(-c2ccc3ncnc(Nc4ccc(F)c(Cl)c4)c3c2)cnc1Cl	-21.7% (active)
COc1ccc(/C=C/C(=O)c2cc3c(N)c(C(=O)Nc4ccccc4)sc3nc2C)cc1	2.86% (active)
O=C(CCCOc1ccc(Br)cc1)Nc1ncc(Cc2ccc(F)cc2)s1	82%
O=C1/C(=C/c2ccc(-c3cccc(C(F)(F)F)c3)o2)SC(=S)N1CCc1ccc(O)cc1	75.7%
CN1CCN(c2ccc(Nc3ncc(C(N)=O)c(NCCCNC(=O)C4CCC4)n3)cc2)CC1	19.4%
CCCCSc1ccc2nc(-c3ccc(OCCCN=C(N)N)cc3)cn2c1	54.2%
O=C(NNc1ccccc1)c1ncc[nH]1	101%
COc1ccc(/C=N/NC(=O)CN2CCN(c3cc4c(cc3F)c(=O)c(C(=O)O)cn4C3CC3)CC2)cc1O	107%
O=C(Nc1ncc(Cc2cccc(C(F)(F)F)c2)s1)c1ccc2c(c1)OCCO2	35.8%
Cc1cc(N2CCCCC2)nc(NCc2cc(Nc3ccnc4cc(Cl)ccc34)ccc2F)n1	15.5%
COc1cccc(C2C(C#N)=C(N)Oc3cc(OCCCCCC[P+](c4ccccc4)(c4ccccc4)c4ccccc4)ccc32)c1 (stereo not given)	-54.3% (active)
c1ccc(Cc2cccc[n+]2C(c2ccccc2)c2ccccc2)cc1	29.8%
Clc1ccc2c(NCCN3CCN(c4ccnc(N5CCCC5)n4)CC3)ccnc2c1	75.8%
Cn1cc(C2=C(c3cccc4ccccc34)C(=O)NC2=O)c2cc(Br)ccc21	109%

SMILES	growth
OB(O)c1ccsc1-c1nc2ccc3[nH]ncc3c2c2c1CCCC2	47.1%
O=Nc1ccc(NO)c2ccccc12	83.3% and 87.8%
ON=C1CCCCCCCC1	110% and 101%
CCOC(=O)C(=CCC(C)C)C(=O)OCC	93.1%
CCOC(=O)c1c(-c2ccc(OC)cc2)c(C#N)c2c(C#N)c(N)nn2c1N	37%
CN(C)CCCn1c2c(c3ccc(N4CCNCC4)cc3c1=O)C(=O)c1ccccc1-2	54.2%
O=C1OCC2=C1C(c1cccc([N+](=O)[O-])c1)c1cc3c(cc1N2CCO)CCC3 (stereo not given)	31.5%
Cc1ccc2[nH]c(=S)[nH]c(=O)c2c1	101%
COCCOc1cc2ncnc(N3CCN(S(=O)(=O)c4ccccc4Cl)CC3)c2cc1OCCOC	89.5%
COc1ccc2c(c1)CCNC21C(=O)Nc2c(Br)cc(Br)cc21 (stereo not given)	103%
O=C1/C(=C/c2cn(-c3ccccc3)nc2-c2ccccc2)SC(=S)N1c1ccc(Cl)cc1	78.2%
COC(=O)N/N=C/c1c[n+]([O-])c2ccccc2[n+]1[O-]	108%
[Cu+].[NH-][C@H]1C[N-]C(=O)[C@H]([C@H]2CCN=C(N)N2)[N-]C(=O)/C(=C\NC(N)=O)[N-]C(=O)[C@H](CNC(=O)C[C@@H](N)CCCN)[N-]C(=O)[C@H](CO)[N-]C1=O	104%
O=C(CN1C(=O)S/C(=C\C(Cl)=C\c2ccccc2)C1=O)NCCCn1ccnc1	43.8%
Cn1ccnc1CN1CCSC(C(=O)Nc2ccccc2)C1 (stereo not given)	93.3%
COc1ccc(C2Nc3nc(SC)nc(N)c3N=C3c4ccccc4CCC32)cc1 (stereo not given)	105%
Cc1ccc(-c2nc3nc(-c4ccccc4)nc(N4CCN(S(=O)(=O)c5ccccc5)CC4)c3o2)cc1	64.5%
Nc1nc(Cl)nc2c1ncn2C1OC(CO)C(O)C1O (stereo not given)	40.2%

Same assay, conditions: 100 µM

SMILES	growth
CCN(Cc1ccccc1)c1ccc(/C=C2\COc3ccccc3C2=O)cc1	16.3%
O=C(/C=C/c1cccc(Oc2ccc(Cl)cc2)c1)c1ccccc1	-61.3% (active)
